23 compounds from the supplement of paper PMC7411640 can be followed below.

Where a name gives a salt, the structure may show the parent alone.

The assay deals with MDA-MB-468. As to the kind of experiment: phospho-S6 immunofluorescence (DAPI-normalised), per-plate z-score; higher = higher phospho-S6 signal (less pathway suppression). The note with it: co-treatment: GDC0941 450 nM; 24 h. How it is done:
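GPCR-targeted compound library (MedChemExpress HY-L006) tested on MDA-MB-468 PTEN-null TNBC cells in 384-well plates at 0.1, 1 or 10 uM, combined with vehicle, GDC0941 450 nM or lapatinib 1 uM, for 24 h. Phospho-S6 (S240/244) immunofluorescence normalised to DAPI and expressed as a per-plate z-score; values are the mean of biological triplicates.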
As for `C[C@H]1CNCCc2ccc(Cl)cc21` [Lorcaserin (Hydrochloride)] (compound 10 µM), the “phospho-S6 immunofluorescence (z-score)” value was -1. For `Cc1c(C(=O)c2cccc3ccccc23)c2cccc3c2n1[C@H](CN1CCOCC1)CO3` [WIN 55,212-2 (Mesylate)] (compound 10 µM) the value was -2.24; for `CN1CCC2=C(C1)c1ccccc1Cc1ccccc12` [Setiptiline] (compound 10 µM), -0.28; for `O=C1CCC[C@@H]2[C@H]3CCCN4CCC[C@@H](CN12)[C@@H]34` [Matrine] (compound 10 µM), -0.52. For `O=C1CC[C@@]2(O)[C@H]3Cc4ccc(O)c5c4[C@@]2(CCN3CC2CC2)[C@H]1O5` [Naltrexone (Hydrochloride)] (compound 10 µM) the value was 0.88; for `CN1C(=O)COc2c(C(=O)NC3CN4CCC3CC4)cc(Cl)cc21` (stereo not drawn) [Azasetron (hydrochloride)] (compound 10 µM), 0.53.

For `O=c1[nH]c2ccccc2n1CCCN1CCC(n2c(=O)[nH]c3cc(Cl)ccc32)CC1` [Domperidone] (compound 10 µM), the “phospho-S6 immunofluorescence (z-score)” value came out at 0.19. For `CN1CCC(C(=O)c2cccc(NC(=O)c3c(F)cc(F)cc3F)n2)CC1` [Lasmiditan (hydrochloride)] (compound 10 µM) the value was -2.08; for `Oc1ccc2c3c1O[C@H]1c4[nH]c5ccccc5c4C[C@@]4(O)[C@@H](C2)N(CC2CC2)CC[C@]314` [Naltrindole (hydrochloride)] (compound 10 µM), -1.12. As for `CO[C@]12C[C@@H](COC(=O)c3cncc(Br)c3)CN(C)[C@@H]1Cc1cn(C)c3cccc2c13` [Nicergoline] (compound 10 µM), the figure is 0.57. As for `Cc1cccc(C)c1NC1=NCCCS1` [Xylazine (hydrochloride)] (compound 10 µM), the figure is 0.73.

`O=C(O[C@H]1C[N+]2(CCCOc3ccccc3)CCC1CC2)C(O)(c1cccs1)c1cccs1` [Aclidinium (Bromide)] (compound 10 µM): the “phospho-S6 immunofluorescence (z-score)” value worked out at 0.75.

With `N#Cc1c(Oc2cccc(OS(=O)(=O)CCCC(F)(F)F)c2)cccc1C(F)(F)F` (compound 10 µM), the “phospho-S6 immunofluorescence (z-score)” value is -3.05. In the case of `CC(C)[C@@H](CN1CC[C@@](C)(c2cccc(O)c2)[C@@H](C)C1)NC(=O)[C@H]1Cc2ccc(O)cc2CN1` [JDTic (dihydrochloride)] (compound 10 µM), the “phospho-S6 immunofluorescence (z-score)” value came to 0.26. Take `Cc1ccc2c(c1)C1(CCN(CCc3nc(-c4ccccc4)oc3C)CC1)OC(=O)N2` (compound 10 µM): the “phospho-S6 immunofluorescence (z-score)” value was found to be 0.56. As for `Cc1ncc(CN2CC=C(c3ccccc3)CC2)c(N)n1` [Ro 10-5824 (dihydrochloride)] (compound 10 µM), the figure is -1.36. As for `Cc1ccc2c(c1)[C@]13CCCC[C@@H]1[C@H](C2)N(C)CC3` [Dimemorfan (phosphate)] (compound 10 µM), the figure is 0.3; as for `CN1[C@@H]2CC(O)C[C@H]1[C@@H]1O[C@@H]12` (stereo partly drawn) [Scopine (hydrochloride)] (compound 10 µM), 1.05. For `NCC(O)c1ccc(O)cc1` (stereo not drawn) [Octopamine (hydrochloride)] (compound 10 µM) the value was 0.26; for `CNCC(O)c1ccc(O)cc1` (stereo not drawn) [Synephrine (hydrochloride)] (compound 10 µM), 1.02; for `O=C1Nc2ccccc2C2(CCN(CCc3ccc(C(F)(F)F)cc3)CC2)O1` (compound 10 µM), -3.3. Turning to `CN1[C@@H]2CC[C@H]1C[C@@H](OC(=O)[C@H](CO)c1ccccc1)C2` [L-Hyoscyamine] (compound 10 µM), the “phospho-S6 immunofluorescence (z-score)” value is 0.17. As for `CN(C)CCN(C)CCc1ccc(Cl)c(Cl)c1` [BD-1047 (dihydrobromide)] (compound 10 µM), the figure is 0.39.
